Structures are written as SMILES. The campaign covered roughly 310,000 compounds. About 14,000 (4.5%) showed an effect of 50% or more. Effects have a minus sign here. The entries come from a sample that favours strong results as a whole.
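Also: peak tail current of the secondary pulse compared with the same well before compound.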

human ether-à-go-go-related gene (hERG) potassium channel, sequence (Q12809 whole entry, looked up): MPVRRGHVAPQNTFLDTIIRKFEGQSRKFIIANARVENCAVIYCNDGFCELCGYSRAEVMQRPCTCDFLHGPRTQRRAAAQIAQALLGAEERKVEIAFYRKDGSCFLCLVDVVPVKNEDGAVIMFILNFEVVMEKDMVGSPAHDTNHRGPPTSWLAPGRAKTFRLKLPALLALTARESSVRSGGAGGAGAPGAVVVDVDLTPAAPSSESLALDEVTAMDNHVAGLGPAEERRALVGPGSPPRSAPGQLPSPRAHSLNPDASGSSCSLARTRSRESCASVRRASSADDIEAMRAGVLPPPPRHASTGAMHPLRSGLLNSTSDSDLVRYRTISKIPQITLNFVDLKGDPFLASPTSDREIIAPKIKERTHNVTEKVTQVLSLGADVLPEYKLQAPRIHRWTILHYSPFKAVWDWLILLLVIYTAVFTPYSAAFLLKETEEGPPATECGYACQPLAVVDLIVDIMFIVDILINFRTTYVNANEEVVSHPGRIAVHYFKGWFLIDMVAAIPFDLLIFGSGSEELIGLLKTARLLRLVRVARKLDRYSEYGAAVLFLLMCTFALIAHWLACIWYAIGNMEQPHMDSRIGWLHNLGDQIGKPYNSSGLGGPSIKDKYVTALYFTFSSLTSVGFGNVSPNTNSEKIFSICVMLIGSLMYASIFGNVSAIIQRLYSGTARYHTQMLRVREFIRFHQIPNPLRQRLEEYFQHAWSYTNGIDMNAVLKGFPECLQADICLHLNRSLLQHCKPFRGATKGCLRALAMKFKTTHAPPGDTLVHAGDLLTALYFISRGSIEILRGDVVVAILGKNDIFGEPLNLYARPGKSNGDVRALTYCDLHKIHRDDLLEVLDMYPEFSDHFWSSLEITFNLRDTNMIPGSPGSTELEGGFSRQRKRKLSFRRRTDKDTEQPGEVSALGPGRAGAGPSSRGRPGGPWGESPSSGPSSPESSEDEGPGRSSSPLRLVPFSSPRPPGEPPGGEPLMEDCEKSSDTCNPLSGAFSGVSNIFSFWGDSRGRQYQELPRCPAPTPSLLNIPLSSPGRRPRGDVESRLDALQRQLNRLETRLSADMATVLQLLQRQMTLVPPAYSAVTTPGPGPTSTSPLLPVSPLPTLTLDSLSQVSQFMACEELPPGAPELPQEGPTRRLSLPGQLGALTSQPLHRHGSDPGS

The assay concerns the target human ether-à-go-go-related gene (hERG) potassium channel (human, UniProt Q12809). The assay is described as follows: primary screen, population patch clamp on CHO cells stably expressing hERG; higher = less effect of the substance.
For the compound `NC(=O)[C@H]1CC2(CC(c3cccc(NC(=O)CC(c4ccccc4)c4ccccc4)c3)=NO2)CN1C(=O)C(c1ccccc1)c1ccccc1` (stereo partly shown), the “hERG current change (%, negative = inhibition) at 10uM” value came to 8.82%.
For `CCC12CN3CCN(CC(C3)C1O)C2` (stereo not shown), the “hERG current change (%, negative = inhibition) at 10uM” value was -6.76%.
In the case of `O=C(CSC1=NS(=O)(=O)c2cc(Cl)ccc2N1)NCCc1ccccc1`, the “hERG current change (%, negative = inhibition) at 10uM” value is listed as 15.4%.
For the compound `COc1ccc(-c2cn3c(C)c(C(=O)N4CCN(c5ccccc5F)CC4)sc3n2)cc1`, the “hERG current change (%, negative = inhibition) at 10uM” value is reported as -29.8%.
Consider `O=C(Nc1cccc(-c2cccc(F)c2)c1)C1CCN(Cc2ccc(CO)o2)CC1`, for which the “hERG current change (%, negative = inhibition) at 10uM” value is on record as -70.3%.
Consider `Cc1ccc(-c2noc(CCCN3C(=O)c4ccccc4C3=O)n2)cc1`, for which the “hERG current change (%, negative = inhibition) at 10uM” value stood at 9.03%.
On to `O=C(O)CNc1ncccc1[N+](=O)[O-]`, for which the “hERG current change (%, negative = inhibition) at 10uM” value is given as -86.1%.
As to `OC1(c2ccccc2)CN(c2ccccc2)C2=[N+]1CCS2.[Br-]` (stereo not shown), the “hERG current change (%, negative = inhibition) at 10uM” value is recorded as -28.1%.
In the case of `CCOC(=O)C1(CCc2ccccc2)CCN(C(=O)c2cccc(C)n2)CC1` it was -11.4%; in that of `CC(C)c1ccccc1OCCCCCN1CCOCC1`, -13.5%.
Regarding `O=C(NCc1ccc(F)cc1)c1c2c(nc3ccccc13)CCC2`, the “hERG current change (%, negative = inhibition) at 10uM” value is -21.1%.
In the case of `O=C(CC(C(=O)O)c1ccc(Cl)cc1Cl)c1ccc(Cl)cc1` (stereo not shown), the “hERG current change (%, negative = inhibition) at 10uM” value is on record as 11.4%.
Consider `CC(C)(C)OC(=O)N1CCC(c2c(C(=O)N3CCN(C(=O)c4ccco4)CC3)cnn2-c2ccc(F)cc2F)CC1`, for which the “hERG current change (%, negative = inhibition) at 10uM” value was -19.6%.
For `CCn1c(SCC(=O)Nc2sc3c(c2C#N)CCCC3)nnc1-c1ccncc1`, the “hERG current change (%, negative = inhibition) at 10uM” value is on record as -63.5%.
Take `CC(C)(C)NC(=O)C(=O)NNC(=O)COc1ccc(Br)cc1`: the “hERG current change (%, negative = inhibition) at 10uM” value is reported as 5.23%.
In the case of `Cc1ccc2cc3cc(C(=O)NCCCN4CCCC4)oc3nc2c1` it was -15.5%; in that of `Cc1cc(C)cc(NC(=S)N2CCN(S(C)(=O)=O)CC2)c1`, 4.55%.
For the compound `COc1ccc(CN2C(=O)c3ccccc3C(/C=N\OCc3ccc(C)cc3)C2=O)cc1` (stereo not shown), the “hERG current change (%, negative = inhibition) at 10uM” value is given as 8.84%.
In the case of `COc1ccc(C(=O)C2CCCN(Cc3cnc(C)s3)C2)cc1OC` (stereo not shown) it was -5.12%; in that of `COc1ccc(OC)c(C(=O)COC(=O)c2c(OC)cccc2OC)c1`, 8.03%.
On to `COc1ccc(S(=O)(=O)Cc2ccc(C(=O)O)o2)cc1`, for which the “hERG current change (%, negative = inhibition) at 10uM” value is on record as 21.8%.
As to `CCOC(=O)c1cc(CC)sc1NC(=O)CN1CCN(C(=O)c2ccco2)CC1`, the “hERG current change (%, negative = inhibition) at 10uM” value is listed as -67.2%.
Regarding `COC(=O)c1c(C(=O)OC)n(CCCN)c2ccc(C)cc12.Cl`, the “hERG current change (%, negative = inhibition) at 10uM” value is -77%.
Regarding `CCOC(=O)N1CCN(c2c(N3CCN(c4ccc(F)cc4)CC3)c(=O)c2=O)CC1`, the “hERG current change (%, negative = inhibition) at 10uM” value is on record as -73.4%.
On to `Cc1cccc(NC(=S)N(C)Cc2cn(C)c3ccccc23)c1`, for which the “hERG current change (%, negative = inhibition) at 10uM” value was -7.49%.

The values are drawn from paper PMC4336329 (PLoS ONE, 2015).
